For ten molecules, relative viability results are on record in the supplement of paper PMC6279402.

± gives the standard deviation of the averaged measurements.

The subject of the assay is A549. The experiment in a line: relative viability (normalised to negative control = 1, bortezomib = 0) (fraction); higher = less cytotoxic. The conditions noted are these: inflammatory serum-free RHB-A with cytokines + LPS, 5 d + 24 h CellTiter-Blue. The method, then:
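A549 KRAS-mutant NSCLC cells, pre-treated 5 µM GSK126 or vehicle (DMSO), were seeded at 250 cells/well in 384-well plates in serum-free RHB-A medium with inflammatory cytokines/LPS and treated with Selleck kinase inhibitor and NCI oncology compounds at 30 or 300 nM in triplicate, refreshed at 48 h. Viability was read by CellTiter-Blue after 5 d plus 24 h and normalised per plate with cellHTS2 (mean of bortezomib positive control = 0, mean of negative control = 1).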
For orientation: Alamar Blue is a resazurin reagent that responds to reducing activity.

Setting [1] is: compound 30 nM, GSK126 pretreatment: 5 uM GSK126.
Setting [2] is: compound 30 nM, GSK126 pretreatment: none (vehicle).
[3] abbreviates: compound 300 nM, GSK126 pretreatment: 5 uM GSK126.
Where [4] appears, read: compound 300 nM, GSK126 pretreatment: none (vehicle).

Take `C=C1C[C@@H]2[C@H](CC[C@]3(C)C(=O)CC[C@@H]23)[C@@]2(C)C=CC(=O)C=C12` [Exemestane]: the relative viability under setting [1] is 0.797 ± 0.073, the relative viability under setting [2] was found to be 0.82 ± 0.079, the relative viability under setting [3] was 0.839 ± 0.17 and the relative viability under setting [4] came to 0.971 ± 0.086.

Consider `O=C(O)CCCc1ccc(N(CCCl)CCCl)cc1` [Chlorambucil], for which the relative viability was determined as 0.933 ± 0.1 under setting [1], 0.844 ± 0.11 under setting [2], 0.836 ± 0.13 under setting [3] and 0.845 ± 0.12 under setting [4].

Regarding `O=P1(NCCCl)OCCCN1CCCl` (stereo not given) [Ifosfamide], the relative viability under setting [1] was found to be 0.792 ± 0.087, the relative viability under setting [2] was 0.806 ± 0.063, the relative viability under setting [3] was 0.803 ± 0.16 and the relative viability under setting [4] was found to be 0.91 ± 0.11.

Consider `Cc1ccccc1-n1c(Cn2cnc3c(N)ncnc32)nc2cccc(C)c2c1=O`, for which the relative viability came out at 0.828 ± 0.076 under setting [1], 0.784 ± 0.083 under setting [2], 0.79 ± 0.088 under setting [3] and 0.875 ± 0.056 under setting [4].

For `C1CN1c1nc(N2CC2)nc(N2CC2)n1` [Triethylenemelamine], the relative viability by setting is: under setting [1], 0.834 ± 0.081; under setting [2], 0.834 ± 0.059; under setting [3], 0.828 ± 0.012; under setting [4], 0.918 ± 0.042.

Regarding `N[C@@H](Cc1ccc(N(CCCl)CCCl)cc1)C(=O)O` [Melphalan], the relative viability runs as follows: under setting [1], 0.835 ± 0.054; under setting [2], 0.819 ± 0.11; under setting [3], 0.874 ± 0.13; under setting [4], 0.876 ± 0.068.

Consider `Oc1ncc(N(CCCl)CCCl)c(O)n1` [Uracil mustard], for which the relative viability runs as follows: under setting [1], 0.792 ± 0.024; under setting [2], 0.801 ± 0.027; under setting [3], 0.81 ± 0.029; under setting [4], 0.87 ± 0.03.

With `CCN1CCN(C(=O)Cc2ccc(Nc3ncc(F)c(Nc4ccc(C(=O)Nc5ccccc5Cl)cc4)n3)cc2)CC1` [Aurora A Inhibitor I], the relative viability under setting [1] stood at 0.988 ± 0.045, the relative viability under setting [2] was 1.02 ± 0.032, the relative viability under setting [3] stood at 0.808 ± 0.14 and the relative viability under setting [4] amounted to 0.671 ± 0.027.

With `Cc1ccccc1-n1c(Cn2ncc3c(N)ncnc32)nc2cccc(C)c2c1=O`, the relative viability under setting [1] was 0.756 ± 0.055, the relative viability under setting [2] was determined as 0.787 ± 0.046, the relative viability under setting [3] was 0.689 ± 0.12 and the relative viability under setting [4] is 0.857 ± 0.13.

Take `N.N.[Cl][Pt][Cl]` [Cisplatin]: the relative viability came out at 0.813 ± 0.035 under setting [1], 0.812 ± 0.029 under setting [2], 0.839 ± 0.099 under setting [3] and 0.875 ± 0.018 under setting [4].
